Screens (PubChem BioAssay)
Many of the other results were omitted from the sample, so hits are more common in it than they were.
MgrA-DNA mod – alters Staphylococcus aureus MgrA binding to DNA; fluorescence polarization; inhibition, % (concentration not given with the values); 0.13% of 84,000 active; AID 602314; in the data active means inhibition above about 30%, passing the limit was not always enough;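 further: 0% = protein plus DNA without compound and 100% = DNA alone without protein; higher means less MgrA bound to DNA so lower polarization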
Starred values were filed as active, the others as inactive.

SMILES | MgrA-DNA mod
COC(C)C(O)(C(=O)OCC1=CCN2CC[C@H](O)[C@@H]12)C(C)C (stereo partly specified) | 2
CC[C@H](CO)NC(=O)[C@@H]1C=C2c3cccc4[nH]cc(c34)C[C@H]2N(C)C1 | 3
O=C1/C(=C\c2ccc(N3CCCC3)cc2)N2CCC1CC2 | 8
O=C1NC(=O)N(c2ccccc2)C(=O)/C1=C/c1ccco1 | 17
CC(=O)Nc1c(O)[nH]c(=S)[nH]c1=O | -1
COC(=O)C1=CN2C(C=C1)C(C(=O)OC)(C(=O)OC)[C@@H](c1cccnc1)[C@@H]2C#N (stereo partly specified) | 52*
CN1C(=O)NC(=O)/C(=C/c2ccco2)C1=O | 12
Cc1ccccc1CN1CC2CC(C1)c1cccc(=O)n1C2 (stereo unspecified) | -4
CCOC(=O)C1CCN(/C=C2/C(=O)NC(=O)N(Cc3ccco3)C2=O)CC1 | 29*
CNC(=O)c1ccc(/C=C2/C(=O)C3CCN2CC3)cc1 | -1
